Compounds without any hit were thinned out: in the full panel of roughly 83,000, 20% have a hit.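 Cells were grown in 96-well plates and exposed to the test compound at a single concentration for 48 hours; results are reported as percent growth, with values below 10 considered active.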 Values without a mark were called inactive. Activity calls are given as the source filed them.

Among the test systems are NCI-H226 lung; NCI-H322M lung; HOP-62 NSCLC; NCI-H460 lung; HOP-92 NSCLC; NCI-H522 lung; A549/ATCC NSCLC; 786-0 renal; COLO 205 colon.
Assay in all cases: NCI-60 one-dose screen, 48 h (100 = growth as untreated, 0 = no growth, -100 = all killed)
Holding throughout (settings): 10 µM unless noted

With `CC1(C)CC[C@]2(C(=O)Nc3ccc(F)cc3)CC[C@]3(C)C(=CCC4[C@@]5(C)C[C@@H](O)[C@H](O)[C@@](C)(CO)C5CC[C@]43C)C2C1` (some centres not stated), the growth with NCI-H226 lung is 25.5%; in the assay on NCI-H322M lung, 72.7%; in the assay on HOP-62 NSCLC it was 58.6%; in the assay on NCI-H460 lung it was 30.8%; with HOP-92 NSCLC, -1.23% (active); with NCI-H522 lung, 32.8%. For the same compound, the growth in the assay with A549/ATCC NSCLC is 28.5%; in the assay with 786-0 renal, 51.1%; with COLO 205 colon, 0.244% (active).

As for `Cn1cc(-c2cc3nc(-c4c[nH]c5ccc(Cl)cc45)cc(N)n3n2)c2ccccc21`, the growth with NCI-H226 lung was -33.8% (active); in the assay on NCI-H322M lung it was -82% (active); with HOP-62 NSCLC it was -72.3% (active); in the assay on NCI-H460 lung, -5.5% (active); with HOP-92 NSCLC, -76.5% (active); in the assay on NCI-H522 lung it was -76.5% (active). Moreover, the growth was -75% (active) with A549/ATCC NSCLC, -89% (active) in the assay with 786-0 renal and -87.4% (active) in the assay with COLO 205 colon.

For the compound `O=[N+]([O-])c1ccc(/C=C/c2nc3ccccc3n3c(=S)[nH]nc23)cc1`, the growth in the assay on NCI-H226 lung was 65.3%; in the assay with NCI-H322M lung it was 84.1%; in the assay with HOP-62 NSCLC, 80.2%; in the assay on NCI-H460 lung, 78%; in the assay on HOP-92 NSCLC, 68.2%; with NCI-H522 lung, 63.6%. For the same compound, the growth is 77% with A549/ATCC NSCLC, 102% with 786-0 renal and 104% with COLO 205 colon.

With `CC(=O)Oc1ccc(/C=C/C(=O)N[C@@H](Cc2ccccc2)C(O)C(=O)NCc2ccccc2)cc1OC(C)=O` (some centres not stated), the growth in the assay with NCI-H226 lung was 102%; in the assay on NCI-H322M lung, 83.4%; in the assay on HOP-62 NSCLC, 95.2%; in the assay with NCI-H460 lung it was 56%; in the assay with HOP-92 NSCLC, 90%; with NCI-H522 lung, 17.2%. Besides, the growth is 87.7% in the assay with A549/ATCC NSCLC, 81.6% in the assay with 786-0 renal and 91.1% in the assay on COLO 205 colon.

Take `Cn1cc(-c2cc3nc(-c4c[nH]c5ccc(Br)cc45)cc(N)n3n2)c2ccccc21`: the growth is -35% (active) in the assay on NCI-H226 lung; -48.8% (active) with NCI-H322M lung; -74.4% (active) in the assay on HOP-62 NSCLC; -52.9% (active) in the assay on NCI-H460 lung; -73.6% (active) with HOP-92 NSCLC; -68.9% (active) in the assay with NCI-H522 lung. The growth in the assay with A549/ATCC NSCLC is -71.7% (active); in the assay on 786-0 renal, -89.6% (active); with COLO 205 colon, -83.5% (active).

As to `COc1ccc2[nH]cc(-c3cc(N)n4nc(-c5cn(C)c6ccccc56)cc4n3)c2c1`, the growth in the assay on NCI-H226 lung is -19.3% (active); with NCI-H322M lung it was -97.2% (active); in the assay with HOP-62 NSCLC it was -66.4% (active); in the assay with NCI-H460 lung, -1.01% (active); in the assay on HOP-92 NSCLC, -71% (active); in the assay with NCI-H522 lung, -75.9% (active). Moreover, the growth in the assay with A549/ATCC NSCLC was -75.6% (active); in the assay on 786-0 renal, -87.6% (active); in the assay on COLO 205 colon, -84.7% (active).

In the case of `Cc1cc(C)cc(NC(=O)Cn2cc(COn3nnc4ccccc43)nn2)c1`, the growth was 101% in the assay with NCI-H226 lung; 99.3% in the assay on NCI-H322M lung; 115% with HOP-62 NSCLC; 114% with NCI-H460 lung; 117% with HOP-92 NSCLC; 95.6% in the assay with NCI-H522 lung. Besides, the growth is 107% in the assay with A549/ATCC NSCLC, 101% with 786-0 renal and 117% with COLO 205 colon.

For `COc1cc2oc(-c3cccc(C(=O)Nc4ccc(Cl)cc4)c3)cc(=O)c2c(OCCNC(=O)[C@H](CO)NC(=O)OC(C)(C)C)c1OC`, the growth in the assay with NCI-H226 lung is 42%; in the assay with NCI-H322M lung, 35.4%; with HOP-62 NSCLC, 55.1%; with NCI-H460 lung, 9.69% (active); in the assay with HOP-92 NSCLC it was -2.01% (active); in the assay with NCI-H522 lung, 6.54% (active). Besides, the growth in the assay with A549/ATCC NSCLC was 23.8%; in the assay with 786-0 renal, 32.4%; in the assay on COLO 205 colon it was -43.4% (active).

For `COc1ccc2c(c1)c(-c1cc(N)n3nc(-c4cn(C)c5ccccc45)cc3n1)cn2C`, the growth in the assay on NCI-H226 lung is -44% (active); in the assay with NCI-H322M lung, -42.2% (active); with HOP-62 NSCLC it was -59.6% (active); in the assay on NCI-H460 lung it was -44.5% (active); in the assay with HOP-92 NSCLC, -75.2% (active); with NCI-H522 lung, -64.4% (active). Further, the growth with A549/ATCC NSCLC is -44.6% (active); with 786-0 renal it was -88.3% (active); in the assay with COLO 205 colon, -83% (active).

As to `O=C(c1ccccc1)c1ccc2nc(-c3cccc(Cl)c3)[nH]c2c1`, the growth in the assay on NCI-H226 lung is 105%; in the assay on NCI-H322M lung, 105%; in the assay on HOP-62 NSCLC it was 107%; in the assay on NCI-H460 lung it was 111%; in the assay with HOP-92 NSCLC, 111%; in the assay with NCI-H522 lung it was 101%. Moreover, the growth in the assay with A549/ATCC NSCLC is 104%; with 786-0 renal, 100%; in the assay with COLO 205 colon, 116%.

`O=C(NNc1nc2cc(C(F)(F)F)ccc2n2cccc12)c1cnccn1`: the growth is -53.5% (active) in the assay on NCI-H226 lung; -13.6% (active) in the assay with NCI-H322M lung; -73.4% (active) in the assay with HOP-62 NSCLC; -30.3% (active) in the assay on NCI-H460 lung; -74% (active) with HOP-92 NSCLC; -60.2% (active) in the assay on NCI-H522 lung. Moreover, the growth is -60.5% (active) with A549/ATCC NSCLC, -99.1% (active) in the assay on 786-0 renal and -72.3% (active) with COLO 205 colon.

In the case of `Cc1cccc(NC(=O)CN2CCN(c3ncnc4c3cnn4-c3ccccc3)CC2)c1`, the growth was 84.8% with NCI-H226 lung; 91.3% in the assay with NCI-H322M lung; 96.2% with HOP-62 NSCLC; 73% in the assay on NCI-H460 lung; 98.2% with HOP-92 NSCLC; -39.6% (active) in the assay on NCI-H522 lung. The growth was 97% in the assay on A549/ATCC NSCLC, 98.1% in the assay with 786-0 renal and 109% in the assay with COLO 205 colon.

Regarding `COc1ccc(/C=C/c2nc3ccccc3nc2Nc2cccc(C)c2)cc1`, the growth in the assay on NCI-H226 lung was 93.1%; in the assay with NCI-H322M lung, 105%; in the assay on HOP-62 NSCLC, 92.7%; in the assay on NCI-H460 lung, 101%; with HOP-92 NSCLC it was 99.3%; in the assay with NCI-H522 lung, 83%. In addition, the growth in the assay on A549/ATCC NSCLC is 106%; in the assay with 786-0 renal, 97.4%; in the assay on COLO 205 colon, 105%.
